# In PubChem BioAssay:
# Values joined by “and” are separate entries in the source; they are usually repeats but may differ in a detail not shown here. Equal entries are not always repeated. Records with an inconclusive call do not appear. Active and inactive are the calls of the source. Unless noted, no rule for the calls is given here.
# Legend:
# [1] = liver-stage malaria parasite load reduction – cell-based, known kinase inhibitor set, luminescence, hepatoma host viability (AID 624392); details: Plasmodium liver stage in hepatoma cells, luciferase luminescence, concentration not given here; liver cell % of control: measured here: host liver cell viability; parasite % of control: stronger effect = lower value;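 also: infected cells incubated roughly two days before readout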
# [2] = altered dexamethasone sensitivity, NF-kB reporter, cell-based, luciferase, IL-1B stimulus (AID 624486); details: IL-1B + dexamethasone, luminescence; percent of negative control (+Dex): actives lie on both sides, concentration not given here; z-score: measured here: IL-1B alone, no Dex;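 as to percent of negative control (+Dex): 100% = mean signal of vehicle control wells on the plate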
# [3] = C. elegans survival during P. aeruginosa infection – whole organism (AID 651566);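 also: tested at 14 µM; sign flipped so higher z means a lower ratio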; details: C. elegans killed by P. aeruginosa, survival ratio
# [4] = pro-inflammatory signaling induction in mouse macrophages – cell-based, murine, luminescence (AID 652131); details: murine macrophage pro-inflammatory reporter, stronger effect = higher value
# [5] = target: Cellular tumor antigen p53 (Homo sapiens) (UniProt P04637); experiment: GFP-p53 level modulators in HPV16+ cells – imaging, known kinase inhibitor set, EGFP/DsRed ratio (AID 1053116); details: GFP-p53 stability, stronger effect = higher value; EGFP object count: measured here: GFP-p53 positive objects count;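 also: cells exposed to compounds for 24 h at 37 °C before reading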
# [6] = inducers of IRF3 signaling, differentiated THP-1 – cell-based, PMA-stimulated THP-1, luminescence (AID 1053176); details: PMA-differentiated THP-1, IRF3 reporter luminescence; stronger effect = higher value
# [7] = MELAS cybrid and Rieske KO viability enhancers – cell-based, MELAS cybrids, Rieske KO mouse fibroblasts, CellTiter-Glo, primary screen (AID 1508586;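 active = mean z-score across replicates of 1.96 or higher in either the MELAS or the Rieske mutant cell line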;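 also: z relative to plate mean and SD of compound and empty wells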); details: low glucose
# [8] = viability loss with induced miR-34 in A549 – imaging, A549 dox-inducible miR-34, nuclei and caspase counts, primary screen (AID 1347080;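 active = compounds whose cell count with miR-34 switched on is under 0.7 times the count with it off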); details: A549 miR-34 inducible, Hoechst nuclei count, 48 h
# [9] = galactose survival enhancers in mitochondrial complex I cybrids – cell-based, galactose medium, ATP luminescence, primary screen (AID 1645843;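 active = z-score of at least 1.8 in each of two replicates, scored against plate mean and spread of sample wells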;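 also: positive z means more ATP and so rescue of galactose-driven cybrid death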); details: complex I mutant cybrid cells, 72 h, stronger effect = higher value
# [10] = P. berghei load reduction in hepatocytes – cell-based, HepG2, luciferase luminescence, HepG2 viability, primary screen (AID 624349; in the data active = parasite load remaining mostly below about 12%, no sharp cut-off; inactive = mostly above about 10%;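 also: 100% = mean of DMSO negative control wells on the same plate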); details: P. berghei liver stage in HepG2, luciferase luminescence, concentration not given here; parasite load remaining: stronger effect = lower value; viability: measured here: HepG2 viability without parasites
# [11] = viability loss in pontine glioma line – cell-based, SU-DIPG-XXV, MIPE5.0, CellTiter-Glo, qHTS, dose response (AID 1347065; cut-off not given, nearly all actives have AC50 up to about 26 µM;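 also: cells exposed to compound for 48 hours before ATP readout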); details: CellTiter-Glo ATP luminescence
# [12] = JHH-DIPG-1 glioma cell viability, MIPE5.0 library, CellTiter-Glo luminescence, qHTS (AID 1347067; cut-off not given, nearly all actives have AC50 up to about 26 µM;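 also: cells exposed to compound for 48 hours before readout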); details: JHH-DIPG-1 glioma viability, CellTiter-Glo ATP luminescence
# [13] = growth inhibition of DIPG cells – cell-based, MIPE5.0 library, qHTS (AID 1347068; cut-off not given, nearly all actives have IC50 up to about 30 µM); details: SU-DIPG-XXV viability
# [14] = MELAS cybrid survival, CellTiter-Glo 48 h, stronger effect = higher value
# [15] = Rieske KO mouse fibroblast survival, CellTiter-Glo 72 h
# [16] = stronger effect = lower value, cell number ratio, induced over uninduced
# [17] = measured here: relative caspase fold change +Dox/-Dox
# [18] = measured here: total cells with miR-34 induction, stronger effect = lower value
# [19] = measured here: total cells without miR-34 induction
# Sequence of Cellular tumor antigen p53 (Homo sapiens) (P04637 whole entry, looked up): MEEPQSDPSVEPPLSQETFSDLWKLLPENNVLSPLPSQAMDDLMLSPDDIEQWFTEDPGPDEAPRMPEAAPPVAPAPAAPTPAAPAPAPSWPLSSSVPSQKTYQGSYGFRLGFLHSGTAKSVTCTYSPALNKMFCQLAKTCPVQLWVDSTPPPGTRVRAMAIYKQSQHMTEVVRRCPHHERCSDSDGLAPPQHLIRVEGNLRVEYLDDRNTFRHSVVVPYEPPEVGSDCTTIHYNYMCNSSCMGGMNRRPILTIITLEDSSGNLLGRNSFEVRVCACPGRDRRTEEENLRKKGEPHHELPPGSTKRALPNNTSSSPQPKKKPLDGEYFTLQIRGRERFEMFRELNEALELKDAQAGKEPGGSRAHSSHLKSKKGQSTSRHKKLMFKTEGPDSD
smiles,measurement,setting,value
CN(C)c1cc2c(Nc3ccc4nc(Cc5ccccc5)[nH]c4c3)ncnc2cn1,liver cell % of control,[1],154%
same,parasite % of control,[1],105% (inactive)
same,percent of negative control (+Dex),[2],77% (inactive)
same,z-score,[2],-0.53
same,z-score,[3],0.16 (inactive)
same,z-score,[4],0.922 (inactive)
same,EGFP object count,[5],3
same,EGFP/DsRed ratio,[5],0.0121 (inactive)
same,fraction signal,[6],-0.006 (inactive)
same,z-score,[7]; [14],0.173 (inactive)
same,z-score,[7]; [15],-0.0343
CN(C)c1cc2c(Nc3ccc4c(cnn4Cc4ccccc4)c3)ncnc2cn1,liver cell % of control,[1],130%
same,parasite % of control,[1],78.7% (inactive)
same,percent of negative control (+Dex),[2],68% (inactive)
same,z-score,[2],-1.64
same,z-score,[3],0.66 (inactive)
same,z-score,[4],-0.608 (inactive)
same,EGFP object count,[5],3.5
same,EGFP/DsRed ratio,[5],0.0403 (inactive)
same,fraction signal,[6],-0.004 (inactive)
same,fold change,[8]; [16],1.64 (inactive)
same,fold change,[8]; [17],0.646
same,cell count,[8]; [18],3320
same,cell count,[8]; [19],2020
same,z-score,[7]; [14],-0.0495 (inactive)
same,z-score,[7]; [15],-0.233
same,z-score,[9],-0.71 (inactive)
NS(=O)(=O)c1ccc(N=Nc2c(=O)[nH]c3ccc4[nH]cccc4c23)cc1,liver cell % of control,[1],108%
same,parasite % of control,[1],91% (inactive)
same,percent of negative control (+Dex),[2],144% (active)
same,z-score,[2],1.98
same,z-score,[3],1.48 (inactive)
same,z-score,[4],-1.63 (inactive)
same,EGFP object count,[5],1.5
same,EGFP/DsRed ratio,[5],0.0128 (inactive)
same,fraction signal,[6],-0.0065 (inactive)
same,z-score,[7]; [14],2.43 (active)
same,z-score,[7]; [15],0.199
Cc1ccc(O)cc1Nc1ccnc2cc(-c3ccccn3)ccc12,liver cell % of control,[1],100%
same,parasite % of control,[1],65.6% (inactive)
same,percent of negative control (+Dex),[2],89.5% (inactive)
same,z-score,[2],-0.24
same,z-score,[3],-1.05 (inactive)
same,z-score,[4],5.39 (inactive)
same,EGFP object count,[5],3.5
same,EGFP/DsRed ratio,[5],0.137 (inactive)
same,fraction signal,[6],0.014 (inactive)
same,z-score,[7]; [14],-0.612
same,z-score,[7]; [15],4.8
COc1ccc(COc2ccc(Cc3cnc(N)nc3N)cc2OC)cc1,parasite load remaining,[10],13.9% (inactive)
same,viability,[10],98.2%
same,liver cell % of control,[1],99.1%
same,parasite % of control,[1],45.5% (inactive)
same,percent of negative control (+Dex),[2],90% (inactive)
same,z-score,[2],-0.44
same,z-score,[3],-0.075 (inactive)
same,z-score,[4],1.35 (inactive)
same,EGFP object count,[5],4.5
same,EGFP/DsRed ratio,[5],0.0511 (inactive)
same,fraction signal,[6],-0.003 (inactive)
same,outcome,[11],inactive
same,outcome,[12],inactive
same,outcome,[13],inactive
same,fold change,[8]; [16],0.931 (inactive)
same,fold change,[8]; [17],0.609
same,cell count,[8]; [18],7300
same,cell count,[8]; [19],7840
same,z-score,[7]; [14],-0.29 (inactive) and -0.397 (inactive)
same,z-score,[7]; [15],-0.126 and -1.03
